Source: PubChem BioAssay AID449739 (Vanderbilt High Throughput Screening Facility, 2010)
Hit rate of the full screen: of about 100,000 compounds, about 4,200 (4.2%) were called active. The full list was thinned out, with actives kept by preference. A number with no mark means an inactive call.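 The calls were made as follows: active = single-dose well whose peak fluorescence ratio is a statistical outlier from its plate by either plate-standardised score or position-corrected B-score; inactive = the rest.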

target: Voltage-dependent T-type calcium channel subunit alpha-1H (Homo sapiens) (UniProt O95180); test: Cav3.2 calcium influx blockers – cell-based, Fluo-4 calcium fluorescence, FDSS, MLSMR library, primary screen (AID 449739); details: Cav3.2-expressing cells, at 10 µM, active compounds read low
Sequence (O95180 whole entry, looked up): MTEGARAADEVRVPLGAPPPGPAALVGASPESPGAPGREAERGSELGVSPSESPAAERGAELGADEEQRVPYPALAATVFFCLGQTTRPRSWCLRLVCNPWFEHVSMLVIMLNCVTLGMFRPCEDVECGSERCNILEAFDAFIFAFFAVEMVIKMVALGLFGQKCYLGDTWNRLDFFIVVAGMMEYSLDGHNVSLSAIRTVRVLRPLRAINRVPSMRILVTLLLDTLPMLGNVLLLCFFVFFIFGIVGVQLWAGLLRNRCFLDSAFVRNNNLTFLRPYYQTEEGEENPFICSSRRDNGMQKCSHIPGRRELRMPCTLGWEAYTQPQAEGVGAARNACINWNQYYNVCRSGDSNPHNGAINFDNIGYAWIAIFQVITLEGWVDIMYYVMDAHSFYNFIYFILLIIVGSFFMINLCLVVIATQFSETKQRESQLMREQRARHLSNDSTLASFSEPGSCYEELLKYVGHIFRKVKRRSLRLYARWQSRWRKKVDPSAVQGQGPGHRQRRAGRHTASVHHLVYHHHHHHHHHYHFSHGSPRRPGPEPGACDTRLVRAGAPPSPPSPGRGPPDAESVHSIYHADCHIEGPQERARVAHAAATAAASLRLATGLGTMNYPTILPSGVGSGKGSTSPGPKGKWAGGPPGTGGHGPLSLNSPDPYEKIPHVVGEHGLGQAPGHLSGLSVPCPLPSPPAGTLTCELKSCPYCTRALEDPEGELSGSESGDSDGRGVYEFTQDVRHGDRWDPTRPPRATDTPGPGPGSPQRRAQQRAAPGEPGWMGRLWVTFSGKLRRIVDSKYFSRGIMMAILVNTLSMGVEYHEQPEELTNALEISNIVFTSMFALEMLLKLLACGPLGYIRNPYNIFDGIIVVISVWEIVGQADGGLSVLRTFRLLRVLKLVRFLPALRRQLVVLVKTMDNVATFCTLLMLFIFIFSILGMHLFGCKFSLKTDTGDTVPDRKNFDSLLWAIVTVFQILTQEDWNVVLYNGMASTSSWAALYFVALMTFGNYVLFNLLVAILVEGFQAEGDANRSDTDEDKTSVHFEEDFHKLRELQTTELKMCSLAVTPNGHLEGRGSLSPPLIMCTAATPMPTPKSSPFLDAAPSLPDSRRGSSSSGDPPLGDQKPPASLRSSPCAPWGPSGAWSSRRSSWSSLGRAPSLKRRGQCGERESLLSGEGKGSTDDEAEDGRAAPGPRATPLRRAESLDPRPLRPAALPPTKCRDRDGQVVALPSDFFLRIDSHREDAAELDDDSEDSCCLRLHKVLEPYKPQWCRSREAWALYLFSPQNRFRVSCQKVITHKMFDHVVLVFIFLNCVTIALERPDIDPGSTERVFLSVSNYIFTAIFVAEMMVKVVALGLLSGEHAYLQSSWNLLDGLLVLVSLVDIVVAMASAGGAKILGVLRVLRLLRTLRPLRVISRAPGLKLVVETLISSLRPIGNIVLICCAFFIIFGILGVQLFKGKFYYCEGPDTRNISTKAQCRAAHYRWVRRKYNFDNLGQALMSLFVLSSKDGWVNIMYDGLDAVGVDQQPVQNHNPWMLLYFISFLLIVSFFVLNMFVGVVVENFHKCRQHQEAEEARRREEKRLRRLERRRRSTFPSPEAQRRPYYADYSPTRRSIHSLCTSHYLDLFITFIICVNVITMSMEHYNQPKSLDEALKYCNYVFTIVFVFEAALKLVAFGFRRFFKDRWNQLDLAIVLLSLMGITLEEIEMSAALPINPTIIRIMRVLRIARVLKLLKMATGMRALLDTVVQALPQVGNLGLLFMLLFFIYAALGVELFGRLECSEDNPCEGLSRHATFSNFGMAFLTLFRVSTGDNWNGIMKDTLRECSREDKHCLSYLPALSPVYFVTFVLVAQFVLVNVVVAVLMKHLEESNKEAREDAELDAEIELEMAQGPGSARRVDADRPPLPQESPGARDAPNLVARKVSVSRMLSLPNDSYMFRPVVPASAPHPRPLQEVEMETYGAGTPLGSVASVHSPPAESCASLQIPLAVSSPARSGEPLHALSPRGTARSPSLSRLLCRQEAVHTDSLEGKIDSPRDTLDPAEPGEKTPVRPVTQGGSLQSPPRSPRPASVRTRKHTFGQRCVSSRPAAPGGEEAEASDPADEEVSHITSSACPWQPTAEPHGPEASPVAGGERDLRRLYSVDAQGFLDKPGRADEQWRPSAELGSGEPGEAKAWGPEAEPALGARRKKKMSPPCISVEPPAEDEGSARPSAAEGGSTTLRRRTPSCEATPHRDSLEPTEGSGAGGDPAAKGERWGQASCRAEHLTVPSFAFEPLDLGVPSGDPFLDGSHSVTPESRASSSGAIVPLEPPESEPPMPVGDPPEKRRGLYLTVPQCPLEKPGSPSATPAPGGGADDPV

| Structure (SMILES) | B-score |
| --- | --- |
| C=CCn1c(SCn2nnc3ccccc3c2=O)nnc1-c1ccc(Cl)cc1 | -1.02 |
| COC(=O)c1c(-c2cccs2)csc1NC(=O)CSc1ncnc2sc(C)c(C)c12 | -0.978 |
| COc1ccccc1C1=CC(=O)CCC1 | 1.41 |
| O=C(ON=C1CCN(S(=O)(=O)c2ccccc2)CC1)c1ccc(Cl)cc1 | 0.782 |
| CCCCNC(=O)C(=O)c1ccccc1NC(C)=O | 0.725 |
| O=C(Cn1cc(C(=O)c2cccs2)c2ccccc21)NCc1cccs1 | -4.4 (active) |
| Cc1ccc(C(=O)NCC(=O)O)cc1S(=O)(=O)N1CCCCC1 | 1.06 |
| Cc1ccc(/C=N/NC(=O)C2=NNC(c3ccccc3)(c3ccccc3)C2)c(O)c1 | -6.92 (active) |
| CC(=O)c1sc(NC(=O)c2cccc3ccccc23)nc1C | -0.12 |
| C=CCn1c(SCC(=O)Nc2nc3ccccc3s2)nnc1-c1ccccc1O | -5.9 (active) |
| Cc1noc(C)c1S(=O)(=O)N(CC(=O)Nc1ccc2c(c1)OCCO2)c1ccc(C(C)C)cc1 | -2.62 |
| CC1(C)Cc2ccccc2-c2nc(CN3CCOCC3)[nH]c(=O)c21 | -0.167 |
| CCS(=O)(=O)n1nc(-c2ccc(OC)cc2)nc1SC | -0.316 |
| CCOc1ccc(C(CCc2ccccc2)NC(=O)c2ccc(OC)c(OC)c2)cc1OCC (configuration not stated) | -1.85 |
| Cc1ccc(/C=N/NC(=O)c2sccc2OCc2ccc(F)cc2)cc1 | -0.514 |
| CCNc1nc(N)nc(-c2cc(Cl)ccc2OC)n1 | 0.499 |
| O=C(NCCCN1CCOCC1)c1cc2c(s1)CCC2 | 0.565 |
| CCN1CCN(Cc2nc3c(c(=O)n(C)c(=O)n3C)n2CC(=O)c2ccccc2)CC1 | 0.531 |
| O=C(NCCCCCCCCCNC(=O)C(F)(F)F)C(F)(F)F | -0.288 |

| Structure (SMILES) | B-score |
| --- | --- |
| COc1ccc(CCNC(=O)C2CCN(c3nn4c(=O)cc(C)nc4s3)CC2)cc1OC | 0.351 |
| CCNC(=S)N1CCN(C(=O)c2ccco2)CC1 | -0.0983 |
| CCO[C@H]1OC(C(=O)O)=C[C@@H](C2CCCCC2)[C@@H]1CCCO | -0.908 |
| O=C(c1ccccc1Oc1ccccc1)N1CCN(c2ccc(F)cc2)CC1 | -4.99 (active) |
| Cc1cc2nc(C)n(CCCNC(=O)Nc3ccccc3)c2cc1C | -1.52 |
| O=C(Nc1ccc(Cl)cc1)N1CCc2[nH]c3ccccc3c2C1 | -6.38 (active) |
| Cc1noc(C)c1C(=O)N(CC(=O)NC1CCCC1)Cc1ccccc1F | 0.408 |
| Cc1ccccc1CS(=O)(=O)CC1(O)CCN(C(=O)c2cccc(C(F)(F)F)c2)CC1 | 0.394 |
| Cc1ccccc1NC(=O)C(C)c1ccc(-c2ccccc2)c(F)c1 (configuration not stated) | -0.689 |
| Cc1cccc(N(CC(=O)N2CCOCC2)S(C)(=O)=O)c1 | 0.326 |
| CC(=O)N[C@H]1[C@H]([C@H](O)[C@H](O)CO)OC(C(=O)O)=C[C@@H]1O | 0.744 |
| O=c1cc(CO)oc(C(Nc2cccc(C(F)(F)F)c2)c2ccccn2)c1O (configuration not stated) | -0.112 |
| Cc1ccccc1OC/C(O)=C(\C#N)c1nc2ccccc2[nH]1 | -0.71 |
| CN1CC(c2ccccc2)C2(COc3ccccc3C2=O)C12C(=O)Nc1ccccc12 (configuration not stated) | -2.68 |
| COCCCn1c(SCc2cccc(OC)c2)nc2cc(OC)c(OC)cc2c1=N | -0.819 |
| CC(C)=CC(=O)Nc1nnc(-c2ccc(F)cc2)s1 | 0.294 |
| CCN(c1ccccc1)S(=O)(=O)c1ccc(NC(=O)C(C)(C)C)cc1 | -0.778 |
| Cc1ccc(CNC(=O)c2ccccc2CCc2ccccc2)cc1 | 0.145 |
| O=C1CCCC2=C1C(c1ccccc1)n1c(s/c(=C/c3cccc(F)c3)c1=O)=N2 (configuration not stated) | 0.975 |

| Structure (SMILES) | B-score |
| --- | --- |
| O=C(NCc1ccco1)c1ccc(Cn2c(=O)c3sccc3n(Cc3ccc(F)cc3)c2=O)cc1 | -3.42 (active) |
| CC1CCN(c2nc3c(c(=O)[nH]c(=O)n3C)n2CCCc2ccccc2)CC1 | -5.1 (active) |
| O=C(COc1ccccc1)NCc1ccc2c(c1)OCO2 | -1.91 |
| Cc1ccc(-c2csc(NC(=O)c3cccs3)n2)cc1 | -1.5 |
| CCCCOc1ccc(C(=O)NCc2ccco2)cc1 | -0.276 |
| COc1ccccc1NC(=S)NC(=O)C(C)C | 0.35 |
| Cn1c2ccccc2c2c(C(=O)N3CCN(c4ccc(F)cc4)CC3)cn(C3CCCC3)c(=O)c21 | -5.04 (active) |
| COc1cc(Br)cc(/C=N/c2ncn[nH]2)c1O | -3.11 (active) |
| Cc1ccc(N(CC(=O)Nc2cccc(N(C)S(C)(=O)=O)c2)S(C)(=O)=O)cc1 | 1.01 |
| CCOC(=O)c1sc(NC(=O)CSc2nc3c(c(=O)n2-c2ccccc2)SCC3)c(C(=O)OCC)c1C | -0.157 |
| CC(C)(C)n1nnnc1C(c1ccc(Cl)cc1)N1CCSCC1 (configuration not stated) | -2.81 (active) |
| COc1cccc(N2CC(C(=O)Nc3c(C)cccc3C)CC2=O)c1 (configuration not stated) | 0.386 |
| COc1ccc(C(=O)NC(=S)NNC(=O)CCc2ccccc2)cc1 | -4.4 (active) |
| COc1ccc(C(F)(F)F)cc1N/C=C\c1nnnn1-c1ccc(C)cc1 | -3.02 |
| O=C(CN1CCN(S(=O)(=O)c2ccc(F)cc2)CC1)Nc1ccccc1F | 0.623 |
| CN(c1ccc(C(=O)NCc2ccccn2)cc1)S(C)(=O)=O | 0.091 |
| COCc1cc(C)nc2sc(C(=O)NC3CCCCC3)c(N)c12 | -0.0172 |
| O=C(c1ccc(F)cc1)c1c[nH]c(C(=O)NCc2cccnc2)c1 | 1.02 |
| O=C(O)C1CC=CCC1C(=O)Nc1ccccc1C(=O)N1CCN(c2ccccc2)CC1 (configuration not stated) | 0.0959 |
